Records with an inconclusive call do not appear. Values without a mark were called inactive. Calls come from the whole dose curve; as a rule, active = well fitted inhibition curve with a large enough effect; inconclusive = small, poorly fitted or top-dose-only effect; inactive = flat fitted curve, though single readings scatter.

For the assay, the target named is Aldehyde dehydrogenase, mitochondrial (Homo sapiens) (UniProt P05091). As to the kind of experiment: qHTS for Inhibitors of the Aldehyde Dehydrogenase Family (ALDH2) Primary screen (AID 2061308).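 Note: plate controls were vehicle for no effect and reference inhibitor for full effect; nearly all actives have a fitted effect of over 55% in size.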 To be noted: ALDH2 enzyme inhibition qHTS, 1536-well; series mostly up to 56 µM; activity change, negative = inhibition: at the top concentration. (In qHTS, concentration-response curves come from the screen itself.)
With `CC(/C=C/C1(O)C2(C)COC1(C)CC(=O)C2)O[C@@H]1O[C@H](CO)[C@@H](O)[C@H](O)[C@H]1O` (stereo not given in full), the “activity change, negative = inhibition” value was -1.62% [at 28 µM].

On to `CC1=C(C(=O)O[C@@H]2O[C@H](COC3OCC(O)C(O)C3O)[C@@H](O)[C@H](O)[C@H]2O)C(C)(C)CCC1` (stereo not given in full), for which the “activity change, negative = inhibition” value was -25.3% [at 28 µM]. Then `CC1=CC(=O)CC(C)(C)C1/C=C/C(C)O[C@@H]1O[C@H](CO)[C@@H](O)[C@H](O)[C@H]1O[C@@H]1OC[C@](O)(CO)[C@H]1O` (stereo not given in full), with 4.14% [at 28 µM]; and `N#CC(CCCN1CCN(/N=C/c2cccnc2)CC1)(c1ccccc1)c1ccccc1`, with -5.49%; and `C=C[C@H]1C(O[C@@H]2O[C@H](CO)[C@@H](O)[C@H](O)[C@H]2O)OC=C2C(=O)N3CCc4c([nH]c5ccccc45)C3CC21` (stereo not given in full), with 3.35% [at 28 µM].

As to `C[C@@H]1O[C@@H](O[C@H]2[C@@H]3C=CO[C@@H](O[C@@H]4O[C@H](CO)[C@@H](O)[C@H](O)[C@H]4O)[C@@H]3[C@@]3(CO)O[C@@H]23)[C@H](O)[C@H](OC(=O)/C=C/c2ccc(O)c(O)c2)[C@H]1O`, the “activity change, negative = inhibition” value was -3.93% [at 16.9 µM].

For `CC(O)/C=C/C1(O)C2(C)COC1(C)CC(O)C2` (stereo not given), the “activity change, negative = inhibition” value was -2.29%.

As to `COc1cc(C2c3cc4c(c(O)c3CC(CO)C2C(=O)O)OCO4)cc(OC)c1O` (stereo not given), the “activity change, negative = inhibition” value was -13.3% [at 28 µM].

On to `C=C1CC[C@H]2[C@@](C)(CCC(O)[C@@]2(C)CO)[C@@H]1C/C=C(/C(=O)O)C(O)CO` (stereo not given in full), for which the “activity change, negative = inhibition” value is -1.62%. Consider `COc1cc(N2CCC(N3CCN(C)CC3)CC2)ccc1Nc1ncc(Cl)c(-c2c[nH]c3ccccc23)n1`, for which the “activity change, negative = inhibition” value was 0.293%. In the case of `CC1CC2OCC3(O)CCC(O)C(C14CC(c1ccoc1)OC4=O)C23CO` (stereo not given), the “activity change, negative = inhibition” value was 5.48%. Take `C/C=C1/CC2C(=O)Nc3cc(O)c(OC)cc3C(=O)N2C1` (stereo not given): the “activity change, negative = inhibition” value was -2.31%.

As to `O=C(O)CCc1nccc2c1[nH]c1ccccc12`, the “activity change, negative = inhibition” value was -4.05%. Then `COc1cc(CC(COC2OC(CO)C(O)C(O)C2O)c2cc(/C=C/CO)cc(OC)c2O)ccc1O` (stereo not given), with -10.5% [at 28 µM]; and `COc1cc(C2Oc3c(OC)cc(/C=C/C(=O)OC[C@H]4O[C@@H](OC(C)(C)C(=O)O)[C@H](O)[C@@H](O)[C@@H]4O)cc3C2CO)ccc1O` (stereo not given in full), with -3.72% [at 16.9 µM]; and `CN1CCCC1Cc1c[nH]c2ccc(CCS(=O)(=O)c3ccccc3)cc12` (stereo not given), with 1.01%. With `COc1cc([C@H]2OC[C@]3(OC(C)=O)[C@@H](c4ccc(O[C@@H]5O[C@H](CO)[C@@H](O)[C@H](O)[C@H]5O)c(OC)c4)OC[C@H]23)ccc1O` the figure was 4.69% [at 16.9 µM]; with `COc1cc(Nc2ccc([N+](=O)[O-])cc2C(=O)O)cc2ccccc12`, -11%; with `C[C@@H]1C[C@H]2OC(=O)[C@@]3(C)CCC[C@](C)(C23)[C@@]1(O)CCC1=CC(=O)OC1O` (stereo not given in full), 2.28%. For the compound `OCCc1ccc(O[C@@H]2O[C@H](CO)[C@@H](O)[C@H](O)[C@H]2O)c(O)c1`, the “activity change, negative = inhibition” value is -2.76%.

For the compound `COc1cc(C2Oc3c(OC)cc(/C=C/C(=O)OC4CC(O)(C(=O)O)CC(O)C4O)cc3C2CO)ccc1O` (stereo not given), the “activity change, negative = inhibition” value was -17.5% [at 28 µM]. Then `O=C(OC[C@H]1O[C@@H](Oc2ccccc2CO)[C@H](O)[C@@H](O)[C@@H]1O)c1ccccc1`, with -8.63%; and `O=C(O)/C=C/c1cc2c(cc1O[C@@H]1O[C@H](CO)[C@@H](O)[C@H](O)[C@H]1O)OCO2`, with -9.26%; and `COC(=O)c1c(CC=C(C)C)c(OC2OC(CO)C(O)C(O)C2O)c2ccccc2c1OC1OC(CO)C(O)C(O)C1O` (stereo not given), with 2.24% [at 16.9 µM]. With `C[C@]1(C2CCCC2)Cc2cc(OCC(=O)O)c(Cl)c(Cl)c2C1=O` the figure was 7.12%; with `COc1cc(/C=C/C(=O)O[C@H]2[C@H](O)[C@@H](CO)O[C@@]2(CO)O[C@H]2O[C@H](COC(=O)c3ccc(O)cc3)[C@@H](O)[C@H](O)[C@H]2O)cc(OC)c1OC`, 13% [at 16.9 µM]. With `CC1(O)CCC2C(C(=O)O)=COC(OC3OC(CO)C(O)C(O)C3OC(=O)/C=C/c3ccc(O)cc3)C21` (stereo not given) the figure was -11.2% [at 28 µM]. For the compound `COC(=O)C1=CO[C@@H](O[C@@H]2O[C@H](CO)[C@@H](O)[C@H](O)[C@H]2O)[C@@H]2[C@@H](C)[C@@H](O)C[C@H]12`, the “activity change, negative = inhibition” value was -4.85%. Consider `NC(=O)[C@H](O[C@@H]1O[C@H](CO)[C@@H](O)[C@H](O)[C@H]1O)c1ccccc1`, for which the “activity change, negative = inhibition” value is -8.42%. Then `CC(=O)c1c(C)cccc1O[C@@H]1O[C@H](CO)[C@@H](O)[C@H](O)[C@H]1O`, with -8.67%.

`Fc1ccc(CN2CCC(Nc3ccc(C(F)(F)F)nn3)CC2)cc1F`: the “activity change, negative = inhibition” value is -4.73%. Consider `COc1ccc(/C=C/C(=O)O[C@@H]2[C@@H](O)[C@@H](O)[C@H](O[C@@H]3C=C(CO)[C@H]4[C@H](O[C@@H]5O[C@H](CO)[C@@H](O)[C@H](O)[C@H]5O)OC=C[C@H]43)O[C@H]2C)cc1O`, for which the “activity change, negative = inhibition” value is 8.34% [at 16.9 µM]. Then `Cc1c(-c2ccc3c(c2)OCO3)oc2ccc(C(O)C(C)O)cc12` (stereo not given), with 4.81%; and `C/C=C1/[C@H](O[C@@H]2O[C@H](CO)[C@@H](O)[C@H](O)[C@H]2O)OC=C(C(=O)OC)[C@H]1CC(=O)OCCc1ccc(OC(=O)C[C@@H]2C(C(=O)OC)=CO[C@@H](O[C@@H]3O[C@H](CO)[C@@H](O)[C@H](O)[C@H]3O)/C2=C/C)cc1`, with 6.76% [at 16.9 µM]; and `COc1cc2c(cc1O)C1(Cc3ccc4c(c3C1=O)OCO4)N(C)CC2` (stereo not given), with -3.33%. With `CC1(C(=O)O)CC[C@]2(C(=O)OC3OC(CO)C(O)C(O)C3O)CC[C@]3(C)C(=CCC4[C@@]5(C)CC[C@H](OC6OCC(O)C(O)C6OC6OC(CO)C(O)C(O)C6O)C(C)(C)C5CC[C@]43C)C2C1` (stereo not given in full) the figure was 5.53% [at 16.9 µM]. With `CC1CCC2C(C(=O)O)=CC3(O)CC(C)(C)CC123` (stereo not given) the figure was 0.864%. With `CC1(C)CC[C@]2(C(=O)O[C@@H]3O[C@H](CO)[C@@H](O)[C@H](O)[C@H]3O)CC[C@]3(C)C(=CCC4[C@@]5(C)C[C@@H](O)[C@H](O)C(C)(C)C5[C@H](O)C[C@]43C)[C@@H]2[C@@H]1O` (stereo not given in full), the “activity change, negative = inhibition” value was 24.4% [at 16.9 µM].

In the case of `CC(=O)N[C@H]1[C@H](O[C@H]2CC[C@@]3(C)C(CC[C@]4(C)C3CC=C3C5CC(C)(C)CC[C@]5(C(=O)O)[C@H](O[C@@H]5O[C@H](CO)[C@@H](O)[C@H](O)[C@H]5O)C[C@]34C)C2(C)C)O[C@H](CO[C@@H]2OC[C@H](O)[C@H](O)[C@H]2O[C@@H]2OC[C@@H](O)[C@H](O)[C@H]2O)[C@@H](O)[C@@H]1O` (stereo not given in full), the “activity change, negative = inhibition” value is 5.01% [at 16.9 µM].

On to `O=C(OC[C@@]1(O)CO[C@@H](O[C@H]2[C@H](Oc3ccc(O)cc3)O[C@H](CO)[C@@H](O)[C@@H]2O)[C@@H]1O)c1ccc(O)cc1`, for which the “activity change, negative = inhibition” value is -5.35% [at 28 µM].

The record behind these values is PubChem BioAssay (NCATS).
